Laboratory results as given in PubChem BioAssay (Tox21).
Where “and” joins values, the source holds several entries; their conditions need not be identical. Equal entries are not always repeated. Records with an inconclusive call do not appear. Calls of active or inactive are those of the source. Unless noted, calls follow the shape of the dose curve; as a rule, active = well fitted curve in the direction sought with a large enough effect in the repeat runs; inconclusive = weak or mixed curves; inactive = no such curve, though single readings can be large; an effect the other way counts as inactive or inconclusive.

Tests used:
[1] = qHTS assay to identify small molecule antagonists of the constitutive androstane receptor (CAR) signaling pathway - cell viability counter screen (AID 1224837); also: nearly all actives have a fitted effect of over 45% in size
Outline: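 Read-out: CellTiter-Fluor fluorescence after 23 hr at 37 C/5% CO2. Cells: HepG2 double-stable for hCAR and CYP2B6-2.2kb. Compounds tested at 15 concentrations in the presence of CITCO, final concentration 50 nM.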

[2] = biological target: Nuclear receptor subfamily 1 group I member 3 (Homo sapiens) (UniProt Q14994); test: qHTS assay to identify small molecule antagonists of the constitutive androstane receptor (CAR) signaling pathway (AID 1224838);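 also: HepG2 cells stably expressing hCAR with CYP2B6 luciferase reporter stimulated by CITCO; nearly all actives have a fitted effect of over 40% in size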
Outline: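 Read-out: ONE-Glo luciferase luminescence after 30 min at room temperature. HepG2-CYP2B6-hCAR double-stable cells, compounds in 15-point titration plus 50 nM CITCO final, 24 h at 37 C/5% CO2.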

[3] = biological target: Nuclear receptor subfamily 1 group I member 3 (Homo sapiens) (UniProt Q14994); test: qHTS assay to identify small molecule agonists of the constitutive androstane receptor (CAR) signaling pathway (AID 1224839); also: nearly all actives have a fitted effect of over 15% in size; also: potency is read from the fitted curve at half-maximal effect;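 as to activation: HepG2 cells stably carrying human CAR and a CYP2B6 luciferase reporter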
Outline: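 Luminescence read-out (ONE-Glo, 30 min, room temperature) from double-stable HepG2-CYP2B6-hCAR cells exposed 24 h to 15-point compound series in presence of 0.75 uM PK11195 final.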

[4] = qHTS assay to identify small molecule antagonists of the estrogen related receptor signaling pathway with the pleiotropic PPARgamma coactivator (PGC) from Tox21 10K library - cell viability counter screen (AID 1224840; active = well fitted cell-killing curve with a large enough effect in the repeat runs, not every such curve was filed as active; also: nearly all actives have a fitted effect of over 40% in size)
Outline: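 Fluorescence read-out of CellTiter-Fluor viability reagent, added after cells had been exposed to compound in DMSO for 17.5 h at 37 C; 30 min development at 37 C/5% CO2. Cells: PGC/ERR line, 2,000/well.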

[5] = biological target: Thyrotropin receptor (Homo sapiens) (UniProt P16473); test: qHTS assay to identify small molecule agonists of the thyroid stimulating hormone receptor (TSHR) signaling pathway (AID 1224843; calls by dose curve; also: nearly all actives have a fitted effect of over 45% in size)
Outline: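 Agonist-mode screen: TSHR HEK293 cells received test chemicals for half an hour at room temperature, then HTRF cAMP detection reagents for one hour prior to fluorescence measurement. Each chemical ran as a 15-concentration series, triplicated.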

[6] = qHTS assay to identify small molecule agonists of the hypoxia (HIF-1) signaling pathway - cell viability counter screen (AID 1224844; calls by dose curve; also: nearly all actives have a fitted effect of over 50% in size)
Outline: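 CellTiter-Glo luminescence read-out, 30 min RT, taken in the same wells as the beta-lactamase HRE reporter assay; HRE-bla ME-180 cells, 0.5% dialyzed FBS, 17 hr compound treatment at 37C, 5% CO2.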

[7] = qHTS assay to identify small molecule agonists of H2AX (AID 1224845; active = well fitted activation curve with a large enough effect in the signal ratio in the repeat runs, not every such curve was filed as active; the % refers to the signal ratio; also: potency is read from the fitted curve at half-maximal effect)
Outline: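 Wild-type CHO-K1 cells, plated overnight, exposed 3hr at 37C to 15 concentrations (0.76% DMSO final). Lysed, then HTRF anti-pH2AX (S139) cryptate and anti-H2AX-d2 antibodies, 24 hr room temperature; 665/620 nm emission read.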

[8] = qHTS assay to identify small molecule agonists of the hypoxia (HIF-1) signaling pathway (AID 1224846; active = well fitted activation curve with a large enough effect in the signal ratio in the repeat runs, not every such curve was filed as active; the % refers to the signal ratio)
Outline: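 Beta-lactamase FRET read-out (CCF4-AM substrate) from ME-180 cells carrying an HRE-driven bla reporter, after 17 hrs compound exposure at 37C/5% CO2. Cells were seeded at 2,000 per well in 0.5% dialyzed FBS medium and preincubated 5 hrs.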

[9] = qHTS assay to identify small molecule agonists of H2AX - cell viability counter screen (AID 1224847; calls by dose curve; also: top concentration of the series differs between compounds; nearly all actives have a fitted effect of over 30% in size)
Outline: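 CHO-K1 wt, 1000 cells/well, o/n 37C; cpds 15 conc, 3 h 37C, 0.76% DMSO; CellTiter-Glo, 30 min RT, luminescence.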

[10] = qHTS RealTime-Glo MT Cell Viability Assay in HEK293 cells - 32 hour (AID 1224868); also: top concentration of the series differs between compounds; nearly all actives have a fitted effect of over 50% in size
Outline: (§1)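 Assay medium contained NanoLuc luciferase plus cell-permeant prosubstrate, added with HEK293 cells at 600 cells/well. After 5 h at 37 C/5% CO2 compounds were added; plates stayed at 37 C for 40 h with serial luminescence reads.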

[11] = A CellTox Green Cytotoxicity Assay to monitor cytotoxicity in HEK293 cells - 0 hour (AID 1224869); also: nearly all actives have a fitted effect of over 50% in size
Outline: (§2)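 Read-out: fluorescence of a cell-impermeant cyanine dye staining DNA of dead cells, proportional to cytotoxicity. HEK293, 600 cells/well with reagent, compound (23 nL DMSO) added after 5 h; reads at 0, 8, 16, 24, 32, 40 h.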

[12] = qHTS RealTime-Glo MT Cell Viability Assay in HepG2 cells - 40 hour (AID 1224870); also: nearly all actives have a fitted effect of over 50% in size
Outline: (§3)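 HepG2 cells (600/well) mixed with RealTime-Glo MT reagent, settled 5 h at 37 C/5% CO2 before compound addition. Nonlytic NanoLuc luminescence from viable-cell prosubstrate reduction read repeatedly during 40 h treatment at 37 C.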

[13] = A CellTox Green Cytotoxicity Assay to monitor cytotoxicity in HEK293 cells - 40 hour (AID 1224871); also: nearly all actives have a fitted effect of over 45% in size
Outline: as §2

[14] = qHTS RealTime-Glo MT Cell Viability Assay in HEK293 cells - 16 hour (AID 1224872)
Outline: as §1

[15] = qHTS RealTime-Glo MT Cell Viability Assay in HepG2 cells - 8 hour (AID 1224873); also: nearly all actives have a fitted effect of over 55% in size
Outline: as §3

[16] = A CellTox Green Cytotoxicity Assay to monitor cytotoxicity in HEK293 cells - 24 hour (AID 1224875); also: nearly all actives have a fitted effect of over 45% in size
Outline: as §2

[17] = A CellTox Green Cytotoxicity Assay to monitor cytotoxicity in HepG2 cells - 16 hour (AID 1224876); also: nearly all actives have a fitted effect of over 45% in size
Outline: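 HepG2, 600 cells/well premixed w/ CellTox Green; 5 h settle, 37 C/5% CO2; pintool cpd add (DMSO); 37 C, 40 h; fluorescence read at 0, 8, 16, 24, 32, 40 h.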

[18] = qHTS assay to identify small molecule agonists of the estrogen related receptor (ERR) signaling pathway from Tox21 library (AID 1224849; calls by dose curve; also: nearly all actives have a fitted effect of over 15% in size); conditions: ERR reporter cell line, ONE-Glo luciferase, 18 h; at 92.4 µM (top of the series)
Outline: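 Luminescence readout (ONE-Glo, 30 min RT) after 18 h compound exposure at 37 C of NTP-supplied ERR reporter cells; cells were plated 6 h before compound addition by pin tool.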

[19] = qHTS RealTime-Glo MT Cell Viability Assay in HepG2 cells - 24 hour (AID 1224867); also: nearly all actives have a fitted effect of over 50% in size
Outline: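 qHTS, HepG2, 600 cells/well, RealTime-Glo (NanoLuc + prosubstrate) added with cells; 5 h preincubation; DMSO compound addition; 37 C; luminescence at 0/8/16/24/32/40 h.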

[20] = qHTS RealTime-Glo MT Cell Viability Assay in HEK293 cells - 40 hour (AID 1224874); conditions: RealTime-Glo luminescence; max response: hits give low values; also: nearly all actives have a fitted effect of over 50% in size
Outline: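 Luminescence readout at each listed time point; HEK293, 600 cells/well, RealTime-Glo MT reagent added with cells; compounds pinned (23 nL in DMSO) after 5 h at 37 C; continuous culture at 37 C.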
% is scaled to controls: 0 for no effect and ±100 for the full control effect.

Thyrotropin receptor (Homo sapiens), sequence (P16473 whole entry, looked up): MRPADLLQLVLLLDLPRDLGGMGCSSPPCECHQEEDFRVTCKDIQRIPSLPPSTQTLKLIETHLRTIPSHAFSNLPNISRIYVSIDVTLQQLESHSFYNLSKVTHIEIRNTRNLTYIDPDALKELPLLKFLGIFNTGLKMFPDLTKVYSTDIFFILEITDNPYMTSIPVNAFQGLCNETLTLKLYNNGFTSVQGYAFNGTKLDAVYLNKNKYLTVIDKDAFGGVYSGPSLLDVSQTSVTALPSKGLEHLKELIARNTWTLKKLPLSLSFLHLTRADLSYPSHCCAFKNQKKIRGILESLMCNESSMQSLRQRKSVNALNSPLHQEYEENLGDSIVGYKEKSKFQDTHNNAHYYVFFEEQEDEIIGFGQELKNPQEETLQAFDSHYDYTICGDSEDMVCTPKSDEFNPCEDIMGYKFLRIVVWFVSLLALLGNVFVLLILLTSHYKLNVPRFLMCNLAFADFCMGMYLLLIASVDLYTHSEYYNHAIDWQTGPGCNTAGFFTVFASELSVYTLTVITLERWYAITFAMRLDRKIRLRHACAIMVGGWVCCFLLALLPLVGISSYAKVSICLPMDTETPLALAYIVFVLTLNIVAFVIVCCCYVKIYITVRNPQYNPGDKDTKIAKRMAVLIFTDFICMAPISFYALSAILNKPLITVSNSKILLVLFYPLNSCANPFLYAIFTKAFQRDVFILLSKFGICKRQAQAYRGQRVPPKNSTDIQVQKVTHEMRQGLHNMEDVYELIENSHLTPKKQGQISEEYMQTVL
Nuclear receptor subfamily 1 group I member 3 (Homo sapiens), sequence (Q14994 whole entry, looked up): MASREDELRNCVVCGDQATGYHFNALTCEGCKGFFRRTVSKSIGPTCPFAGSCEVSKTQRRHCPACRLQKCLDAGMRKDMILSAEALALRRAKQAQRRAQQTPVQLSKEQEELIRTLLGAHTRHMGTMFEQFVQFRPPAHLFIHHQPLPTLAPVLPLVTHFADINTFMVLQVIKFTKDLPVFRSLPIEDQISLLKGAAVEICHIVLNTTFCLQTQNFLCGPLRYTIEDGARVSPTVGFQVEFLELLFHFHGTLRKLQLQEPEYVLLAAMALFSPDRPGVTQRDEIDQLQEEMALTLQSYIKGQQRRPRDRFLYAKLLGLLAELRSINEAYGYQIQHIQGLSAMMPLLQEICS

Oc1cccc2ccccc12
inactive: Potency [1] | Potency [2] | Potency [4] | Potency [5] | Potency [6] | outcome [8] | Potency [9] | Potency [10] | outcome [11] | outcome [12] | Potency [13] | Potency [14] | outcome [15] | Potency [16] | Potency [17]
active: Potency [3] 62.8 µM and 61.1 µM | Potency [7] 103 µM

CCC(O)OC(O)CC (configuration not stated)
inactive: Potency [1] | Potency [2] | Potency [3] | Potency [4] | Potency [5] | Potency [6] | Potency [7] | outcome [8] | Potency [9] | activity change, positive = activation [18] 4% and 3.85% | outcome [19] | Potency [10] | outcome [11] | outcome [12] | Potency [13] | Potency [14] | outcome [15] | max response [20] 5.86% and 8.63% | Potency [16] | Potency [17]

CC(C)(N)CO
inactive: Potency [1] | Potency [2] | Potency [3] | Potency [4] | Potency [5] | Potency [6] | Potency [7] | outcome [8] | Potency [9] | activity change, positive = activation [18] 3.88% and 1.99% | outcome [19] | Potency [10] | outcome [11] | outcome [12] | Potency [13] | Potency [14] | outcome [15] | max response [20] 5.94% and 1.04% | Potency [16] | Potency [17]
